Screens from PubChem BioAssay.
S1P4 agonist – activates the human S1P4 receptor; O95977; S1P4-expressing cell line, agonist reporter assay; activation, % at 4.98 µM; actives 0.35% (n = 220,000); in the data active = activation above about 11%;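 note: 0% = DMSO vehicle and 100% = reference agonist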
S1P4 antag – antagonists of human S1P4 receptor. inhibition, % at 4.98 µM. AID 1510. actives 0.26% (n = 220,000). O95977. S1P4-expressing cells, antagonist mode, reporter read-out; in the data active = inhibition above about 29%;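 note: 0% = wells stimulated with agonist and 100% = vehicle wells without agonist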
S1P3 antagonist – blocks the human S1P3 receptor | actives 0.27% (n = 170,000) | CHO S1P3 NFAT-BLA reporter, FRET fluorescence, antagonist mode | inhibition, % at 4.98 µM;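 active = inhibition above the plate cutoff, the mean inhibition of test wells on that plate plus 3 SD, cut at about 28% in these data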;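 note: cells challenged with S1P at its EC80 of 0.8 µM; blue over green emission ratio from cleaved BLA substrate after 4 h stimulation; 0% = S1P-stimulated wells and 100% = unstimulated DMSO-only wells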
PGE2 EP2 inh – inhibitors of human EP2 prostaglandin E2 receptor; AID 1422; C6 glioma cells expressing human EP2, cAMP TR-FRET; cells stimulated with saturating PGE2; P43116; inhibition, % at 25 µM; actives 0.52% (n = 260,000);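 active = percent inhibition above 40 after rounding to a whole number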;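 note: rat C6 glioma host cells with rolipram phosphodiesterase inhibitor present; the protocol text gives 20 µM as final concentration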
EP2 mod – modulators of human EP2 prostaglandin E2 receptor | P43116 | EP2-expressing cells, cAMP HTRF FRET, PGE2 co-stimulation | induction, % at 25 µM | actives 0.83% (n = 260,000) | AID 940;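 active = compounds whose cAMP rise, as percent of the full-agonist control response, exceeds 60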;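 note: rat C6 glioma line stably carrying human EP2 under a CMV promoter; the protocol text gives 20 µM as final concentration; 100% = response of wells given 1 µM PGE2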
S1P4 ag conf – confirmation of human S1P4 receptor agonists. shares compounds with S1P4 agonist. AID 1523. actives 7% (n = 740). S1P4 agonist cell-based reporter assay. activation, % at 4.98 µM; in the data active = activation above about 12%;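 note: 0% = vehicle and 100% = full reference agonist response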
S1P1 ag – counter-screen for S1P4 agonists: agonists of human S1P1 | shares compounds with S1P4 agonist | S1P1 agonist cell-based assay, activation | activation, % at 4.98 µM | actives 4% (n = 740) | AID 1563; in the data active = activation above about 21%;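 note: 0% = vehicle wells and 100% = reference agonist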
Target sequence (P21453 whole entry, looked up): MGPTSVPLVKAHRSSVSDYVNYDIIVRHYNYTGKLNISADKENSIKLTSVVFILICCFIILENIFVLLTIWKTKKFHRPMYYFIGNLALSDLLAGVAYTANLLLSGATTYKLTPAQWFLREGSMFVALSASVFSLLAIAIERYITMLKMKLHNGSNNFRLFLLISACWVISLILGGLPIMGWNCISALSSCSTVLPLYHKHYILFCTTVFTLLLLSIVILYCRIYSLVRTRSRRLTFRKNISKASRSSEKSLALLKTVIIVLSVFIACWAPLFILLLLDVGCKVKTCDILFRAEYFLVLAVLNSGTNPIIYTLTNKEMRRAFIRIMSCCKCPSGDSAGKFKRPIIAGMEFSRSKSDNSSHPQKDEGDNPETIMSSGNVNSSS
Starred values were filed as active, the others as inactive; / = no result given. Only some compounds are listed: those with a hit (about 1.9% of all), similar ones and a draw of the others.

SMILES	S1P4 agonist	S1P4 antag	S1P3 antagonist	PGE2 EP2 inh	EP2 mod	S1P4 ag conf	S1P1 ag
COc1cccc(CC(NC(C)=O)C(=O)NC2CCN(c3c(Cc4ccccc4)c(C)nc4ncnn34)CC2)c1OC (centres undefined)	14*	-1	-7	13	1	-3	-8
Cc1ccc2[nH]c3c(c2c1)CCCC3=O	2	-11	/	8	-28	/	/
COc1cc(/C=C2\C=C(c3ccc(Cl)cc3)OC2=O)cc(Cl)c1OC(C)=O	/	/	/	8	-62	/	/
COc1ccc(/C=N/NC(=O)Cn2nnc3ccccc32)cc1OC	132*	-11	0	12	9	0	6
COc1ccc(-c2cc(C(=O)Nc3c(C)nn(Cc4ccccc4)c3C)no2)cc1	-2	-2	/	8	-31	/	/
CCOC(=O)C(=CNc1ccccc1C)C(=O)OCC	2	-12	/	8	14	/	/
CC(C)(C)n1nnnc1C(c1cccnc1)N(Cc1ccccc1)Cc1ccco1 (centres undefined)	2	-1	/	23	30	/	/
O=C(CSc1nc2ccccc2c(=O)n1-c1ccc(F)c(Cl)c1)Nc1cccc(S(=O)(=O)N2CCOCC2)c1	30*	18	0	5	10	-1	2
Cc1cccc(C(=O)NNc2ncnc3c2cnn3C)c1	15*	-8	-15	5	16	-2	3
COc1ccc(CCNC(=O)COC(=O)C23CC4CC(CC(C4)C2)C3)cc1	11*	-3	-3	5	4	0	-5
Cc1nn(CC(=O)N2CCC(n3nnc(-c4ccc(F)cc4)n3)CC2)c(=O)c2ccccc12	/	/	/	/	-9	/	/
Cc1cc(C)cc(NC(=O)CSc2nnc(-c3ccc(S(=O)(=O)N4CCCC4)cc3)o2)c1	11*	-13	-16	6	10	-3	-6
S=C(c1cn(CCOc2cccc3ccccc23)c2ccccc12)N1CCCC1	29*	-6	4	6	15	-2	-1
CC(C)n1cc(CN2CCN(CCc3ccccc3)C(CCO)C2)cn1 (centres undefined)	14*	1	2	9	-1	-2	-4
Cc1cc(OCCN2CCCCCC2)ccc1[N+](=O)[O-]	24*	-19	1	8	-9	-1	7
COc1ccc(C)cc1N(CC(=O)NC(C)(C)C)C(=O)c1csnn1	/	/	/	9	9	/	/
Cn1c(=O)[nH]c(=O)c2c1nc(CN1CCN(c3ccc(F)cc3)CC1)n2CCCc1ccccc1	0	-2	7	7	36	/	/
O=C(Nc1ccccc1C(=O)NC(Cc1c[nH]c2ccccc12)C(=O)O)c1ccccc1 (centres undefined)	11*	0	1	10	16	-1	-1
CC(NC(=O)c1cnc2n(c1=O)CCS2)c1ccccc1 (centres undefined)	0	-1	3	19	21	/	/
CCOC(=O)C1C(=O)N(C(=O)c2cncc(Br)c2)CC1c1ccccc1 (centres undefined)	20*	-8	4	10	8	-2	3
NC(=O)c1cc2ccc(O)cc2oc1=NCc1ccccc1	79*	-79	25	7	12	10	6
CC1CCN(c2nc3c(c(=O)[nH]2)CCN(Cc2ccc(N4CCOCC4)cc2)C3)CC1	/	/	/	5	-10	/	/
COc1ccc(CC(=O)N2CCC(n3nc(-c4ccoc4C)oc3=O)CC2)cc1	/	/	/	7	-38	/	/
CC1=NN(c2ccccc2)C(=O)/C1=C/C=C/c1ccccc1	-2	9	12	8	-76	/	/
CC(C)c1csc(CN2CCN(Cc3ccc(F)c(F)c3)C(CCO)C2)n1 (centres undefined)	42*	-9	-2	6	-13	-2	-5
SMILES	S1P4 agonist	S1P4 antag	S1P3 antagonist	PGE2 EP2 inh	EP2 mod	S1P4 ag conf	S1P1 ag
O=C(O)c1ccccc1-c1ccccc1C(=O)c1ccccc1	/	/	/	16	-67	/	/
COCCCN1C(=O)c2ccc(C(=O)OCC(=O)NCCc3ccccc3)cc2C1=O	16*	0	-11	5	-10	-2	3
COC(=O)[C@@]1(Cc2ccc(OC)cc2)[C@@H]2C(=CC(=O)[C@H]2CC(=O)C(=O)N(C)C)CN1C(=O)c1ccccc1	2	5	7	16	4	/	/
COc1ccc(-c2cc(C(=O)N/N=C/c3ccc(OC)c(COCC(F)(F)C(F)F)c3)c3ccccc3n2)c(OC)c1	72*	-9	/	10	2	-2	-7
CCOC(=O)Cn1nnnc1CN(Cc1cccs1)Cc1cc2cccc(C)c2[nH]c1=O	/	/	/	3	25	/	/
CC1CN(c2nc3c(c(=O)[nH]2)CCN(Cc2ccc4ncccc4c2)C3)CC(C)O1 (centres undefined)	/	/	/	6	7	/	/
COCCSc1nc(N)c(NC(=O)c2ccc(OC)cc2)c(=O)[nH]1	12*	-7	-13	4	-5	-2	-4
CC(C)(C)c1ccc(C(=O)NCC(=O)OCc2ccc([N+](=O)[O-])cc2)cc1	14*	-9	-4	9	9	-2	-7
OC1CCCN(Cc2c3ccccc3cc3ccccc23)C1 (centres undefined)	15*	-11	/	14	41	0	3
CCOC(=O)c1ccc(NC(=O)CSc2nc3cc4c(cc3cc2C)OCO4)cc1	/	/	/	7	-1	/	/
C#CCOc1ccc(CN2CCC(NC(C)=O)(c3ccccc3F)CC2)cc1OC	/	/	/	4	-27	/	/
Cn1cccc1/C=C1\CCc2ccccc2C1=O	39*	-12	-1	6	-48	-2	-7
O=c1c2ccccc2nc(SCc2nc3ccccc3s2)n1CCCO	21*	-7	-9	11	-6	-1	-7
Cc1ccc(-n2c(Cc3cccn3C)nnc2SCC(=O)Nc2nnc(C)s2)cc1	1	-3	-28	4	-5	/	/
O=C(CN1CCOCC1)Nc1scc2c1c(=O)oc1ccccc12	23*	5	-3	8	-46	-2	-6
c1ccc2c(c1)CC(CN1CCCCC1)O2 (centres undefined)	/	/	/	8	17	/	/
CN(C)c1nc(SCC(=O)NN)nc(N(C)C)n1	/	/	/	20	-28	/	/
C[C@H](Cn1nnc2ccccc21)NC(=O)c1ccc2c(c1)n(C)c(=O)n2C	/	/	/	4	-18	/	/
CC(=O)c1sc(N2CCOCC2)nc1-c1ccccc1	-1	-5	-7	30	-9	/	/
COc1ccccc1N1CC23C=CC(O2)C(C(=O)O)C3C1=O (centres undefined)	/	/	/	13	-1	/	/
Cc1ccc(N/N=C(\C#N)C(N)=S)c(C)c1	20*	-1	3	5	-5	-1	-2
CN1CCN(c2oc(-c3ccco3)nc2S(=O)(=O)c2ccccc2)CC1	0	9	9	15	-3	/	/
Cc1ccc(NC(=O)COC(=O)CN2C(=O)COc3ccccc32)cc1	29*	-15	/	9	-10	-2	3
COC(=O)c1c(NC(=O)c2ccccc2OC)sc(C(=O)NC2CCCCC2)c1C	/	/	/	0	-9	/	/
O=C(NC(=O)N1CCCc2ccccc21)c1ccccc1	-1	-7	0	6	21	/	/
CC(=O)Nc1ccc(NC(=O)c2oc3cc(C)c(C)cc3c2C)cc1	12*	-9	-11	11	-8	-2	-1
C=C(C)Cn1c(SCC(=O)Nc2ccc(OCC)cc2)nc2sc3c(c2c1=O)CCCC3	/	/	/	15	52	/	/
